# Rows were chosen to be rich in hits. Some 1.5% of all compounds tested hit in one or more screens of this group.
# MCL1-BIM inh = disrupts human MCL1 binding to BIM-BH3 peptide; Q07820; GST-MCL1 / FITC-Bim-BH3 fluorescence polarization; AID 2057; inhibition, % at 10.9 µM; 320,000 tested, 0.68% active;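 active means inhibition above the mean inhibition of all tested compounds plus 3 SD, set per campaign, cut at about 40% in these data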;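 further: 0% = DMSO wells and 100% = unlabeled Bim-BH3 peptide control; higher means more loss of mP so more displacement of Bim peptide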
# EBV gp42 inh = inhibitors of Epstein-Barr virus glycoprotein 42. Q1HVG2. Fluorescence polarization binding assay, mP read-out. inhibition, % (tested at 21.74 µM). 220,000 tested, 0.42% active. AID 1085; in the data active means inhibition above about 50%
# MEX-5 binding = C. elegans MEX-5 TCR-2 RNA binding activity. MEX-5/FITC-TCR2 RNA binding, fluorescence polarization; hits give low values. 300,000 tested, 0.38% active. AID 1832. activity score (negative = inhibition of binding), % at 10 µM. Q9XUB2;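 active means inhibition past about -25% in most replicates, and total fluorescence under double the plate's negative control median, limit read from the data; inconclusive means replicates evenly split on the limit, or fluorescence at least double controls; inactive means too little inhibition in most replicates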;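 further: 0% = DMSO and -100% = 5 µM competing unlabeled TCR2 RNA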
# Target sequence (Q9XUB2 whole entry, looked up): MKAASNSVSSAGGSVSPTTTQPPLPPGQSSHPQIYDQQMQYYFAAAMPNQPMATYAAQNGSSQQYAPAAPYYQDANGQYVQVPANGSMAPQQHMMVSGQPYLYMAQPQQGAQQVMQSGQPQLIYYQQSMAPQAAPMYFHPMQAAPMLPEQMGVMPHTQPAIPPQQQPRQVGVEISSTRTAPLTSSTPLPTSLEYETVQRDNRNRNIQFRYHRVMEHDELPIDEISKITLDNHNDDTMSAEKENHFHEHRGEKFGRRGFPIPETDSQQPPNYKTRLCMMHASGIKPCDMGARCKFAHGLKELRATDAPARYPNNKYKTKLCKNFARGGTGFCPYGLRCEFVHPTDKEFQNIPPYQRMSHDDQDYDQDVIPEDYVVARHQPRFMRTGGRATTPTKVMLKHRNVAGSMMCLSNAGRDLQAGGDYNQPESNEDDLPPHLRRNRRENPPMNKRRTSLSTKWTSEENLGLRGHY
# E coli Lon inh = inhibits E. coli Lon protease. 360,000 tested, 0.42% active. purified E. coli Lon protease, fluorescence polarization. P0A9M0. inhibition, % at 7.94 µM. AID 602123; in the data active means inhibition above about 13%, passing the limit was not always enough;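 further: 0% = enzyme with probe and DMSO and 100% = no enzyme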
# GLD-1 RNA inh = GLD-1-TGE RNA interaction inhibition (C. elegans); Q17339; purified GLD-1 + fluorescein TGE RNA, fluorescence polarization; inhibition, % at 5.96 µM; 320,000 tested, 0.44% active; AID 2280;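 active means percent inhibition above a per-plate cutoff, the plate mean of test compounds plus 3 SD, cut at about 30% in these data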;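 further: 0% = DMSO wells with GLD-1 and probe and 100% = wells lacking GLD-1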
# Bcl-xL primary = Bcl-xL (human) inhibition | Q07817 | GST-Bcl-xL / FITC-Bim BH3 peptide fluorescence polarization | inhibition, % at 10.9 µM | 320,000 tested, 0.7% active | AID 2129;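 active means inhibition above the mean of all tested compounds plus 3 SD, cutoff set per campaign, cut at about 30% in these data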;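 further: 0% = DMSO wells and 100% = unlabeled Bim-BH3 peptide competitor; inhibitors lower millipolarization by displacing the labeled peptide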
# Target sequence (Q07817 whole entry, looked up): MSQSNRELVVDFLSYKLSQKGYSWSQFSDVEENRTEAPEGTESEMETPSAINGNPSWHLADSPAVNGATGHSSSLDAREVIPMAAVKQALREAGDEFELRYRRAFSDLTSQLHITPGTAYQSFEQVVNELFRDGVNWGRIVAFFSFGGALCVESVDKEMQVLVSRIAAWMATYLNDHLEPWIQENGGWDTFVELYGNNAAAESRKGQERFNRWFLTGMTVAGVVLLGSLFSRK
# BCLXL inh confirm = counter-screen for MCL1 inhibitors: confirmation of human Bcl-xL inhibitors; GST-Bcl-xL / FITC-Bim BH3 peptide FP binding; shares compounds with MCL1-BIM inh; AID 2166; inhibition, % at 10.9 µM; 1,700 tested, 54% active;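 active means inhibition above a cutoff equal to the mean inhibition of all tested compounds plus 3 SD, cut at about 30% in these data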;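 further: 0% = DMSO wells and 100% = unlabeled Bim BH3 control peptide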
# MCL1 inh confirm = confirmation of human MCL1 and BIM-BH3 interaction inhibitors | shares compounds with MCL1-BIM inh | GST-MCL1 / FITC-Bim-BH3 fluorescence polarization | inhibition, % at 10.9 µM | 1,700 tested, 61% active;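 active means inhibition above the average of all tested compounds plus 3 SD, cut at about 40% in these data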;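 further: 0% = DMSO wells and 100% = unlabeled Bim-BH3 control peptide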
# * hit, by the source's call; ? = inconclusive; nt = no result given; + = active, no number.
SMILES,MCL1-BIM inh,EBV gp42 inh,MEX-5 binding,E coli Lon inh,GLD-1 RNA inh,Bcl-xL primary,BCLXL inh confirm,MCL1 inh confirm
Cc1ccccc1NC(=O)CSc1nnc(-c2ccco2)c(-c2ccco2)n1,52.4*,22.7,-6.2,18.1,5.2,27.0,35.0*,86.2*
COCOCCn1cc(CN2CCS(=O)(=O)N(Cc3ccc(-c4ccc(F)cc4)cc3)C(C(C)C)C2=O)nn1 (stereo not drawn),nt,nt,nt,-1.0,nt,nt,nt,nt
CCOCCCn1c(=NC(=O)c2cccs2)c(C#N)cc2c(=O)n3ccccc3nc21,97.4*,36.3,?,0.2,54.6*,90.8*,62.0*,74.9*
O=C(Cn1c(=O)n(Cc2ccco2)c(=O)c2c3c(sc21)CCCCC3)c1ccccc1,43.1*,15.3,-1.3,-1.1,-10.5,25.8,20.2,32.1
O=C1Nc2ccccc2Cc2ccccc21,nt,nt,nt,2.4,nt,nt,nt,nt
C/C(N)=C(/C#N)C(=O)CSc1nnc(Nc2cccc(C)c2)s1,40.2*,17.1,1.2,3.5,9.2,7.8,13.7,40.8*
O=C(Cn1c(=O)n(Cc2ccco2)c(=O)c2c3c(sc21)CCCC3)Nc1ccccc1,-3.6,6.5,2.1,3.9,-2.7,-1.0,nt,nt
COc1ccc(OC)c2c1C(=O)C(Cl)=C(Cl)C2=O,70.8*,-38.6,-1.9,7.3,17.6,39.0*,47.0*,65.2*
COc1ccc(C2C(C(=O)c3cccs3)=C(O)C(=O)N2c2cccc(C)n2)cc1 (stereo not drawn),-3.0,-5.4,1.5,-1.0,5.3,7.3,nt,nt
N#CC1=C(N)C(C#N)(C#N)C(c2ccncc2)C2CN(C(=O)OCc3ccccc3)CC=C12 (stereo not drawn),14.1,-22.8,-0.1,-6.4,0.2,19.1,nt,nt
CSc1nc(C)cc(Oc2ccc(=O)[nH]n2)n1,4.1,-2.8,-1.9,-6.5,1.4,2.2,nt,nt
CC1=CC(=C(C#N)C#N)c2ccccc2N1C,-4.6,-14.4,5.8,6.0,-4.4,-6.2,nt,nt
Cc1cccc(NC(=O)CSCC(=O)NCc2ccco2)c1,-6.3,nt,-0.9,3.5,1.1,2.5,nt,nt
O=C(NCc1ccncc1)[C@@H]1CCCN1C(=O)[C@@H]1CCCN1,nt,nt,nt,-3.3,nt,nt,nt,nt
Cc1cc(C)cc(NC(=O)CN2C(=O)C3CC=CCC3C2=O)c1 (stereo not drawn),3.5,nt,nt,-8.8,3.0,5.3,nt,nt
COc1ccc(/C(C)=N/NC(=O)CNC(=O)C(c2ccccc2)c2ccccc2)c(OC)c1,-3.0,nt,2.8,1.8,1.1,1.2,nt,nt
Cc1ccc(S(=O)(=O)NCc2ccccc2)cc1C(=O)NCC(=O)Nc1c(C)cccc1C,nt,nt,nt,11.3,nt,nt,nt,nt
O=c1[nH]c2ccccc2nc1Cc1ccccc1,-1.1,-19.0,-0.3,1.1,3.9,7.3,nt,nt
CC(C)CNC(=O)C1Nc2ccccc2C2C=CCC12 (stereo not drawn),30.5,nt,1.7,13.5,4.1,19.2,nt,nt
CN(C)c1ccc(-c2csc(C(O)c3cccc(Cl)c3)n2)cc1 (stereo not drawn),nt,nt,nt,-4.4,nt,nt,nt,nt
Oc1ccc(N=C/C=C/c2cccc(Br)c2)cc1-c1nc2ccccc2s1,49.9*,-11.8,1.5,-18.8,21.8,35.5*,17.8,18.3
COc1ccccc1NC(=O)C(C)OC(=O)CCCOc1ccccc1 (stereo not drawn),-6.4,nt,-5.4,-9.0,-2.7,-0.3,nt,nt
CCCSc1cc(NCCOC(C)=O)c([N+](=O)[O-])c2nonc12,4.6,1.9,-1.9,-5.3,0.0,0.6,nt,nt
COc1ccc(NC(=O)/C=C/c2cccc(Br)c2)cn1,98.8*,nt,-33.4*,12.4,67.2*,90.6*,74.2*,85.5*
Cc1ccc2c(c1)c(=O)c1c3n2CCN(C(=O)CCl)C3CC1 (stereo not drawn),54.8*,-4.0,-8.2,15.3,14.1,48.5*,30.4*,43.8*
SMILES,MCL1-BIM inh,EBV gp42 inh,MEX-5 binding,E coli Lon inh,GLD-1 RNA inh,Bcl-xL primary,BCLXL inh confirm,MCL1 inh confirm
COC(=O)C(Cc1ccc(OC(=O)c2ccc(C)cc2)cc1)N1Cc2ccccc2C1=O (stereo not drawn),-0.4,-9.3,1.4,-3.9,5.6,7.2,nt,nt
Cc1nn(-c2ccccc2)c2c1C(c1ccc([N+](=O)[O-])cc1)N1C(=N2)C(=O)Nc2ccccc21 (stereo not drawn),5.7,-14.7,-0.2,-1.4,1.2,2.8,nt,nt
C=CCn1c(O)c(N=NC(=O)c2ccccc2NS(=O)(=O)c2cccs2)c2ccccc21,49.5*,-5.5,-0.4,-1.1,4.1,3.4,78.8*,120.2*
CCCC(=O)c1ccc(O)cc1O,nt,17.2,-4.0,5.1,nt,nt,nt,nt
CC(=O)c1ccc2c(c1)C1C=CCC1C(c1ccncc1)N2 (stereo not drawn),16.6,14.6,-1.2,7.5,2.5,15.9,nt,nt
COc1ccc(NC(=O)c2ccc(Cl)nc2)cc1S(=O)(=O)N1CCOCC1,10.1,nt,nt,-6.2,2.2,3.9,nt,nt
CCOCCCn1c(=NC(=O)c2cccs2)c(C#N)cc2c(=O)n3cccc(C)c3nc21,150.7*,54.0*,-36.9*,13.4,105.7*,138.2*,115.1*,141.6*
Cc1cccc(C(=O)N=c2c(C#N)cc3c(=O)n4cccc(C)c4nc3n2Cc2ccco2)c1,64.3*,32.1,-10.4,-17.2,20.7,43.1*,38.4*,31.8
COc1ccccc1CNC(=O)COC(=O)c1cc(-c2ccco2)nc2ccccc12,71.8*,8.8,0.7,-5.0,10.4,29.1,34.5*,71.0*
Cc1cc(NC(=O)C2CC(=O)N(c3cccc(Cl)c3)C2)no1 (stereo not drawn),1.6,nt,-0.6,-15.7,-4.4,-1.8,nt,nt
CCc1nnc(NC(=O)CSc2sc3c(O)cc(=O)[nH]c3c2C#N)s1,48.2*,nt,-5.0,-22.8,-2.8,25.6,32.5*,57.9*
O=C(CCCN1C(=O)/C(=C/c2ccco2)SC1=S)Nc1cccc(C(=O)O)c1,60.1*,-19.6,-4.6,-2.0,3.3,27.6,29.1,38.9
O=C(Nc1ccccc1)Nc1ccccc1,nt,nt,nt,1.7,nt,nt,nt,nt
CC(=O)c1cc(-c2ccccc2)n(CC(=O)N2CCN(C3CCCC3)CC2)c1C,54.7*,-2.8,-17.0,28.0,14.9,44.7*,18.7,23.5
CCN(CC)c1ccc2c(-c3ccc(S(=O)(=O)O)cc3S(=O)(=O)[O-])c3ccc(=[N+](CC)CC)cc-3oc2c1,+,nt,?,+,155.1*,+,+,+
CSc1nnc(-c2ccco2)c(-c2ccco2)n1,42.5*,-11.6,-10.8,19.5,5.1,23.9,25.6,55.6*
CCCCN(C)c1c(C)nc2ccc(C(=O)N(C)Cc3ccco3)cn12,nt,nt,nt,-6.7,nt,nt,nt,nt
Cc1c(C(=O)c2ccc(F)cc2F)c2ccccn2c1CCC#N,116.7*,nt,-1.2,15.5,90.1*,100.5*,5.3,6.5
COc1ccccc1NC(=O)CSc1sc2c(O)cc(=O)[nH]c2c1C#N,45.4*,nt,-1.6,-6.5,1.5,18.1,16.3,27.4

# Screening data deposited in PubChem BioAssay by several laboratories.
